# PI4K2A block – qHTS for small molecular inhibitors of PI4K2A. purified PI4K2A, ADP-Glo luminescence, 1 h; stronger effect = lower value. activity change, negative = inhibition, % at 76.9 µM. actives 0.13% (n = 420,000). AID 1346378, 2018; in the data active = activity change below about -50%; inconclusive = mostly about -30% to -49%;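 also: -100% = wells without enzyme as full effect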
# Target sequence (Q9BTU6 whole entry, looked up): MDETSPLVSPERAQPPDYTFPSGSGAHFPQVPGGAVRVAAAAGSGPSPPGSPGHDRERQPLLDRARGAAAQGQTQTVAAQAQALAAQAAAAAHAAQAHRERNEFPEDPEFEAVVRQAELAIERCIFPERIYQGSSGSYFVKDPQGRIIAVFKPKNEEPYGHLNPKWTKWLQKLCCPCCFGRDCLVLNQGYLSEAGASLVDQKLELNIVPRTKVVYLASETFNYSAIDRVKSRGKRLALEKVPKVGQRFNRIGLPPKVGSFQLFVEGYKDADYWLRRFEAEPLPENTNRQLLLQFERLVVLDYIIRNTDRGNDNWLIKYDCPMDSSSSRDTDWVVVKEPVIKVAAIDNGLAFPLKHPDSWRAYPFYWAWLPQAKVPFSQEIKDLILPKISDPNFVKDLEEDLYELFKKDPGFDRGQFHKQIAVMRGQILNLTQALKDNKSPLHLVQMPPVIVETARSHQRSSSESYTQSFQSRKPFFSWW
#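 In this quantitative HTS, ADP production by PI4K2A was quantified luminescently after 1 h at ambient temperature; 100 microM adenosine served as plate-quality control.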
# Pin1 inh – qHTS Assay to Find Inhibitors of Pin1 | Peptidyl-prolyl cis-trans isomerase NIMA-interacting 1 (Homo sapiens), Q13526 | Pin1 FP peptide displacement, HiFluor488, 10 min | Potency, µM (top dose mostly 115 µM), for the others: at the highest dose activity, negative = inhibition, most hits filed as inhibitors | actives 0.009% (n = 390,000); active = well fitted inhibition curve with a large enough effect in the polarisation, with a control signal flat, not every such curve was filed as active; inconclusive = small, poorly fitted or top-dose-only effect, or effect the other way, or a change in a side signal; inactive = no such curve, though single readings can be large or run the other way; the % refers to the polarisation; also: potency is read from the fitted curve at half-maximal effect
# Target sequence (Q13526 whole entry, looked up): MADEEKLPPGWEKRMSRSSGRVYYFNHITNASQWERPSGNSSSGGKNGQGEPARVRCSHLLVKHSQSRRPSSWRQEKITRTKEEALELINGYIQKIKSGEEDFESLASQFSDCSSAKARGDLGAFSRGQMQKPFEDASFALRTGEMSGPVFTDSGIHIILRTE
# PGK inhibitor – qHTS Assay to Find Inhibitors of Phosphoglycerate Kinase; Phosphoglycerate kinase, glycosomal (Trypanosoma brucei brucei), P07378; PGK/GAPDH coupled, Kinase-Glo luminescence, 60 min; Potency, µM (series often up to 57.5 µM), for inactives: at the highest dose activity change, negative = inhibition, hits mostly inhibitors; actives 0.043% (n = 380,000); AID 602233, 2012; also: potency is read from the fitted curve at half-maximal effect; nearly all actives have a fitted effect of over 60% in size
#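 Recombinant glycosomal PGK reaction used 1,3-bisphosphoglycerate generated in-well by GAPDH (100nM final) in 100mM TEA pH 7.6, 5mM MgCl2, 0.01% Tween-20. After 60 minutes at room temperature, ATP was read by Kinase-Glo Plus luminescence end-point.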
# GoLoco inh red – qHTS Assay for Inhibitors of RGS12 GoLoco Motif Activity (Red Fluorophore). Guanine nucleotide-binding protein G(i) subunit alpha-1 (Homo sapiens), P63096. Gai1:RGS12 GoLoco peptide FP, rhodamine, 10 min. Potency, µM (titrated, usually from 61.6 µM), inactives show at the highest dose activity, negative = inhibition, usual class: inhibitors. actives 0.44% (n = 230,000). AID 880, 2007; active = well fitted inhibition curve with a large enough effect, not every such curve was filed as active; inactive = no such curve, though single readings can be large or run the other way; also: potency is read from the fitted curve at half-maximal effect; nearly all actives have a fitted effect of over 30% in size
# PI5P4K alpha inh – qHTS for Inhibitors of phosphatidylinositol 5-phosphate 4-kinase (PI5P4K) | Phosphatidylinositol 5-phosphate 4-kinase type-2 alpha (Homo sapiens), P48426 | PI5P4Kalpha enzyme, ADP-Glo luminescence, 60 min; stronger effect = lower value | max response, % | actives 1.2% (n = 330,000) | AID 652105, 2013; active = max response of -50% or lower; inconclusive = between -30% and -50%; inactive = -30% or higher; also: value at the top dose of about 77 µM
#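 Single end-point luminescence (ADP-Glo) quantified ADP from PI5P4Kalpha turnover; ATP 5 microM final, 1 h at RT, 0.1% CHAPS and 0.28 mM EGTA in HEPES pH 7.4.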
# KAT2A inh – qHTS Assay for Inhibitors of GCN5L2 | GCN5L2 HAT assay, ThioGlo1 CoA-SH fluorescence | actives 0.21% (n = 390,000) | Histone acetyltransferase KAT2A (Homo sapiens), Q92830 | Potency, µM (highest dose often 58.9 µM), inactives show at the highest dose activity change, negative = inhibition, actives largely listed as inhibitors; also: potency is read from the fitted curve at half-maximal effect
#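 Fluorescence readout, Ex340nm/Em540nm: ThioGlo1 (50uM final) reacts with free CoA thiol released as 20nM GCN5L2 acetylates H3(1-25) peptide (75uM) using acetyl-CoA (70uM). Compound and enzyme sat 15 min beforehand; 20 min room-temperature reaction.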
# ADP-Glo counter – qHTS for Inhibitors of PI5P4K: ADP-Glo counter assay. shares compounds with PI5P4K alpha inh. ADP-Glo detection counter-screen, luciferase luminescence, no enzyme. Potency, µM (highest dose often 76.9 µM), without a hit: at the highest dose activity change, negative = inhibition, actives largely listed as inhibitors. 1,100 tested, under 10 active
# * = called active by the depositor; i = inactive; ? = inconclusive; / = no result given; [ ] = dose if it differs, or a comment. Rows were chosen to be rich in hits. Some 1.2% of all compounds tested hit in one or more screens of this group. Unless noted, calls follow the shape of the dose curve; as a rule, active = well fitted curve in the direction sought with a large enough effect; inconclusive = small, poorly fitted or top-dose-only effect, or another doubt; inactive = no such curve, though single readings can be large; an effect the other way counts as inactive or inconclusive. Unless noted, % is scaled to controls: 0 for no effect and ±100 for the full control effect.
SMILES,PI4K2A block,Pin1 inh,PGK inhibitor,GoLoco inh red,PI5P4K alpha inh,KAT2A inh,ADP-Glo counter
Cc1onc(-c2c(F)cccc2Cl)c1C(=O)NCc1ccccn1,4.5,-0.7%,-7.9%,-12.1%,/,-4.1%,/
COCCCNC(=O)c1ccc2c(=O)n(CC3CCCO3)c(=S)[nH]c2c1 (stereo unspecified),-7.2,-6.1%,-4.6%,3.4%,-3.4,?,-6.6%
COc1cc(Cn2c3ccc(NC(=O)CCc4ccccc4)cc3c(=O)n2C)ccc1F,-3.2,/,/,/,-64.0*,/,-2.4%
CC(C)C(c1nnnn1CCc1ccccc1)N1CCSCC1 (stereo unspecified),11.2,1.9%,-1.5%,30.9%,1.6,-0.5%,/
O=C1NN=C2CCCCCC12 (stereo unspecified),-9.8,/,-8.4%,/,-5.9,/,-0.6%
CC(C)(C)NC(=O)C(c1ccc(C#N)cc1)n1c(=O)c(-c2ccco2)nc2ccccc21 (stereo unspecified),-13.9,/,/,/,-56.8*,/,2.1%
O=C(OCc1nnc(-c2ccccc2)o1)c1ccc2ccccc2n1,2.2,-0.3%,-1.8%,8.0%,-66.2*,-11.9%,-6.0%
CCc1ccc(N2CSC3=C(C#N)C(c4cccs4)CC(=O)N3C2)cc1 (stereo unspecified),-16.7,18.8%,-10.9%,-21.0%,-68.2*,?,-7.9%
COc1ccc2c([N+](=O)[O-])c(Cl)[nH]c2c1,-17.3,?,?,0.3%,-56.7*,-16.6%,0.0%
COc1cc(/C=C(\C#N)C(=O)N2CCCCC2)ccc1O,-2.6,3.8%,-5.4%,/,-7.1,-6.3%,/
Cc1c(NC(=O)Nc2cc(Cl)ccc2Cl)c(=O)n(-c2ccccc2)n1C,2.5,3.7%,-7.7%,/,1.0,-3.7%,/
Cc1ccc(NC(=O)CN(C)C(=O)c2cc(-c3ccco3)nc3ccccc23)cc1,-27.5,?,?,/,-95.5*,?,-7.6%
Cc1ccsc1CN(C)c1ncnc2ccc(-c3ccoc3)cc12,-12.3,/,/,/,/,/,2.4%
CCN(CC(=O)Nc1ccc(NC(C)=O)cc1)Cc1c(O)ccc2cc(Br)ccc12,3.6,-18.9%,2.2%,/,-71.0*,-9.3%,-5.2%
CCOc1ccc(CCNS(=O)(=O)c2cn(C)cn2)cc1OCC,-2.3,-7.7%,i,/,-25.6,2.0%,0.3%
CCCCn1nc2cc(C(=O)NC3CCc4ccccc43)ccc2c1OCC (stereo unspecified),-4.1,?,10.1%,16.8%,2.4,?,/
COC(=O)c1c(NC(=O)CN2CCC3(O)CCCCC3C2c2ccc(OC)cc2OC)sc(C)c1C (stereo unspecified),-3.3,21.6%,-11.5%,106.8%,-51.0*,23.6%,6.7%
O=C1C2C3C=CC(C3)C2C(=O)N1CCN1CCN(S(=O)(=O)/C=C/c2ccccc2)CC1 (stereo unspecified),0.4,-2.2%,i,-13.4%,1.5,-5.3%,/
Cc1[nH]nc2c1C(c1ccc(F)cc1)C(C#N)=C(N)O2 (stereo unspecified),0.2,-2.1%,i,9.3%,-22.6,3.0%,/
O=C(NCC1(O)CCCCC1)C1CCC(=O)N(Cc2cccc(C(F)(F)F)c2)C1 (stereo unspecified),4.5,-8.2%,-6.1%,/,0.2,-4.0%,/
COc1cc(/C=C2\SC(=O)N(CC(=O)Nc3ccccc3F)C2=O)cc(Cl)c1O,4.4,21.5%,?,/,?,-13.9%,/
Cn1c(Cn2cnc([N+](=O)[O-])n2)nnc1SCC(=O)Nc1ccc(Br)cc1,-0.5,0.3%,3.1%,11.2%,1.9,-4.3%,/
Nc1cc(-c2ccncc2)c[nH]c1=O,-54.9*,?,-1.2%,-9.9%,-55.9*,4.6%,3.6%
COc1cc(/C=N/NS(=O)(=O)c2ccc(C)c([N+](=O)[O-])c2)cc([N+](=O)[O-])c1O,-5.3,-12.3%,-3.1%,/,?,-8.1%,/
O=C(Nc1ccc(O)c2c(=O)cc(-c3ccccc3Cl)oc12)c1ccc(Cl)c(Cl)c1,0.2,-0.4%,-7.1%,5.7%,0.0,-13.2%,-5.7%
SMILES,PI4K2A block,Pin1 inh,PGK inhibitor,GoLoco inh red,PI5P4K alpha inh,KAT2A inh,ADP-Glo counter
O=C(CCc1nnc2ccc(N3CCC4(CC3)OCCO4)nn12)Nc1ccc(F)cc1,5.6,-6.7%,-3.3%,/,-23.5,-2.0%,/
CCOc1ccc(NC(=O)N2CCC(n3nnc4ccccc43)CC2)cc1,-0.2,-7.4%,-14.0%,20.3%,-51.5*,-4.4%,1.7%
COc1ccc(N2CC(O)=C(c3nc(-c4ccccc4)cs3)C2=N)cc1,-1.9,-3.0%,-8.8%,4.3%,-53.2*,7.6%,-2.2%
Cc1ccc(-n2c(O)c(/C=N/NC(=O)C3COc4ccccc4O3)c3ccccc3c2=O)cc1 (stereo unspecified),1.9,?,4.5%,79.9%,?,-2.4%,/
CCS(=O)(=O)c1ccc2oc(Nc3ccc(C(C)C)cc3)nc2c1,1.1,-1.8%,i,-13.9%,-50.4*,-2.3%[0.501 µM],-5.6%
O=C(c1ccc(Cl)cc1)C1CCN(C(=O)c2ccc(F)cc2)CC1,-2.0,-0.6%,-10.2%,/,-5.8,-1.0%,/
Cc1cccc(NC(c2ccc(O)cc2)c2ccc3ccc(C)nc3c2O)n1 (stereo unspecified),-5.7,?,i,-9.6%,-52.1*,-9.0%,-9.1%
Cc1nnc(NC(=O)CSc2nnc(-c3ccco3)n2C(C)C)s1,-0.2,4.5%,-3.7%,/,1.4,-5.4%,/
Nc1nc(N)c2cc(S(=O)(=O)c3cccc(C(F)(F)F)c3)ccc2n1,0.0,/,i,/,-54.1*,/,-8.5%
Cc1ccc(C)c(S(=O)(=O)Nc2ccc3oc(C)c(C(=O)O)c3c2)c1,0.1,?,?,/,-95.1*,-20.4%,-5.9%
Cc1ccc(C(c2cc(Cl)c3cccnc3c2O)N2CCN(C)CC2)cc1 (stereo unspecified),1.7,-1.6%,i,/,-88.9*,31.6µM*,6.2%
O=C(CSc1nc(-c2ccccc2Cl)ns1)Nc1ccc2c(c1)OCO2,1.4,13.5%,i,7.3%,0.7,-7.5%,/
O=C(OCc1nnc(-c2ccccc2)o1)c1ccc(S(=O)(=O)NCc2ccco2)cc1,-12.9,-7.2%,-0.3%,1.3%,-54.4*,-20.0%,-2.6%
COc1cccc(CNC(=O)COC(=O)c2c(C)nn(-c3ccccc3)c2Cl)c1,-14.7,2.8%,-4.8%,/,-59.1*,-21.1%,5.5%
NC(=O)c1c(NC(=O)CN2CCN(S(=O)(=O)c3ccccc3)CC2)sc2c1CCC2,-15.5,?,2.0%,/,-64.7*,-28.7%,-0.3%

# Source: PubChem BioAssay
